# Reference: PubChem BioAssay (NCATS)
# Inconclusive results are not listed. Active and inactive are the calls of the source. Calls follow the shape of the dose curve; as a rule, active = well fitted curve in the direction sought with a large enough effect; inconclusive = small, poorly fitted or top-dose-only effect, or another doubt; inactive = no such curve, though single readings can be large; an effect the other way counts as inactive or inconclusive.
# Tested on: not listed separately
# Test: Primary redox qHTS assay for identification of artifact compounds. (AID 1845223)
# Conditions: Amplex Red/HRP redox cycling with DTT, fluorescence; series mostly up to 53.8 µM
# How it was run: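 Redox-cycling detection via DTT (250 uM final) oxidation coupled to Amplex Red (25 uM)/HRP (250 mU/mL) in HBSS. 15 min preincubation plus 30 min after DTT, room temperature. Ex/Em 525/598 nm; 4-parameter Hill fit against DMSO and 10 uM DA3003.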
row,SMILES,outcome
1,COc1cc(C(=O)O[C@H]2[C@@H]3C=CO[C@@H](O[C@@H]4O[C@H](CO)[C@@H](O)[C@H](O)[C@H]4O)[C@@H]3[C@@]3(CO)O[C@@H]23)ccc1O,inactive
2,CN1C(=O)c2ccccc2NC(=O)C1Cc1ccccc1 (stereo unspecified),inactive
3,COC(=O)C1(C)CCC(O)C2(C)c3c(O)cc(C(C)C)cc3C(O)C(OC(C)=O)C12 (stereo unspecified),inactive
4,N#CC(OC1OC(COC2OC(CO)C(O)C(O)C2O)C(O)C(O)C1O)c1ccccc1 (stereo unspecified),inactive
5,CC(=O)OC1CC(O)C(C)(C)C2CC(OC(C)=O)C3(C)C(CCC4(C)C(c5ccoc5)C(=O)C5OC543)C12C (stereo unspecified),inactive
6,COC1=CC(=O)O[C@@H](/C=C/c2ccccc2)C1,inactive
7,COC(=O)[C@@]12C(=O)C(C)C(=O)[C@]1(C)C(C)=C[C@H]1[C@]3(C=O)CC[C@H](OC(C)=O)C(C)(C)[C@H]3CC[C@@]12C (stereo partly specified),inactive
8,CC1C/C=C/C(O)C(O)CC/C=C/c2cc(O)cc(O)c2C(=O)O1 (stereo unspecified),inactive
9,CC1=CC2/C=C(\C)CCC(O)C3OC(C)(C)OC3CC(=O)OC23C(=O)NC(CC(C)C)C3C1C (stereo unspecified),inactive
10,CN1CCC[C@@H]1Cc1c[nH]c2ccc(Nc3ncccc3[N+](=O)[O-])cc12,inactive
11,C/C=C(\C)C(=O)OC1CC2C(C)(C)OC(=O)CC(OC(C)=O)C2(C)C2CC(OC(=O)C(C)C)C3(C)C(c4ccoc4)CC4OC43C12C (stereo unspecified),inactive
12,CN1C(=O)c2ccccc2NC(=O)[C@]12O[C@@H]2c1ccccc1,inactive
13,C[C@@]12C[C@@H](c3ccoc3)OC(=O)C1CC[C@]1(C)[C@H]2[C@H]2C=C[C@]1(O)C(=O)O2 (stereo partly specified),inactive
14,CN(C(=O)Cc1ccccc1)C(CN1CCCC1)c1ccccc1 (stereo unspecified),inactive
15,COC1C(O)C(OC2CCC3(C=O)C(CCC4C3CCC3(C)C(C5=CC(=O)OC5)CCC43O)C2)OC(C)C1OC1OC(CO)C(O)C(O)C1O (stereo unspecified),inactive
16,COCC1OC(=O)c2coc3c2C1(C)C1=C(C3=O)C2CCC(=O)C2(C)CC1O (stereo unspecified),inactive
17,CC(C)(O)[C@H]1O[C@H]2CC[C@@]3(C)[C@@](O)(CC[C@H]4Cc5c([nH]c6ccccc56)[C@@]43C)C2=CC1=O,inactive

# Molecular target: Cytochrome P450 3A4 (Homo sapiens) (UniProt P08684)
# Test: qHTS for inhibitors of CYP3A4 against the NCATS DSHEA and TCM libraries (AID 1919971);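 also: inhibition lowers luminescence from luciferin made by CYP3A4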
# Conditions: recombinant CYP3A4 enzyme activity, luminescence qHTS; series mostly up to 34.1 µM
# How it was run: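 Isoform-specific enzyme and substrate levels; enzyme-free wells as background. Reaction: 1x NADPH regenerating system, 30-45 min, room temperature, shielded from light; luminescent detection reagent added, 30 min.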
# Cytochrome P450 3A4 (Homo sapiens), sequence (P08684 whole entry, looked up): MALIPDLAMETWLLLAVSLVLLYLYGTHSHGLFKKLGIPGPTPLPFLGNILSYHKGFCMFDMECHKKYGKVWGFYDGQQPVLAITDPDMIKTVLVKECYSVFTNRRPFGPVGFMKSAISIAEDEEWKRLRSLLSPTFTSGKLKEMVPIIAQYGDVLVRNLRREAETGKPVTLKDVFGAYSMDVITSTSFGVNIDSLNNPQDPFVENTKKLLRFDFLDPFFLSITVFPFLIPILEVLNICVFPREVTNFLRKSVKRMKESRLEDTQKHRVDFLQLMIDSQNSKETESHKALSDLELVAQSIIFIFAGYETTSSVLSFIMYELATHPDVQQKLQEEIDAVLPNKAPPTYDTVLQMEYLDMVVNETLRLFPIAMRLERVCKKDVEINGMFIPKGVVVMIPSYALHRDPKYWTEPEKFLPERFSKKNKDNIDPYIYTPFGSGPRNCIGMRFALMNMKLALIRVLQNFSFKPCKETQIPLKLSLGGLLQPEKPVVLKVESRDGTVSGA
row,SMILES,outcome
1,O=C/C=C/c1ccccc1,inactive
2,COC1=CC(=O)O[C@@H](/C=C/c2ccccc2)C1,inactive
3,CNC(C)C(O)c1ccc(O)cc1 (stereo unspecified),inactive

# Molecular target: Cytochrome P450 2D6 (Homo sapiens) (UniProt P10635)
# Test: qHTS for inhibitors of CYP2D6 against the NCATS DSHEA and TCM libraries (AID 1919972)
# Conditions: CYP2D6 enzymatic inhibition, luminescence qHTS; series mostly up to 34.1 µM
# How it was run: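 qHTS, concentration–response format with most substances from 19.5 nM. CYP2D6 + pro-luciferin substrate, 15 min with compound, then 1x NADPH regen, 30–45 min RT dark. Glo detection 30 min, luminescence. Quinidine control.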
# Cytochrome P450 2D6 (Homo sapiens), sequence (P10635 whole entry, looked up): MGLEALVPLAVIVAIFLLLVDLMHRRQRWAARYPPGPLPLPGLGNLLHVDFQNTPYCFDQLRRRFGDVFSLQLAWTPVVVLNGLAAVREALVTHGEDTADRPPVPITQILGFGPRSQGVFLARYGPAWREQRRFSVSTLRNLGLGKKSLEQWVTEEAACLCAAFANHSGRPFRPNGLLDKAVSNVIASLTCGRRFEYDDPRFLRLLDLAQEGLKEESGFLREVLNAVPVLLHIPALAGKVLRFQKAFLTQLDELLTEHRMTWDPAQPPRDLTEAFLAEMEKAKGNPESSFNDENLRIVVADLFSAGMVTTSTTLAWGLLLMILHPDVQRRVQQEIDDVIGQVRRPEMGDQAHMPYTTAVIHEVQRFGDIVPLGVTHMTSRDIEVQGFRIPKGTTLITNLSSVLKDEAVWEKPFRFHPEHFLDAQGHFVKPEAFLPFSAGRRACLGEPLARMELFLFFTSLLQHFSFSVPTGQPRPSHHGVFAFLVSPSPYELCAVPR
row,SMILES,outcome
1,O=C/C=C/c1ccccc1,inactive
2,O=Cc1ccco1,inactive
3,CNC(C)C(O)c1ccc(O)cc1 (stereo unspecified),inactive

# Molecular target: Cytochrome P450 2C9 (Homo sapiens) (UniProt P11712)
# Test: qHTS for inhibitors of CYP2C9 against the NCATS DSHEA and TCM libraries (AID 1919973);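 also: luminogenic pro-luciferin CYP2C9 substrate turned into luciferin with NADPH regeneration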
# Conditions: recombinant CYP2C9 enzyme activity, luminescence; series mostly up to 34.1 µM
# From the text: Assay Development and Screening Technology Laboratory (ADST)
# National Center for Advancing Translational Sciences (NCATS), Rockville, MD
# National Institute of Health (NIH), Bethesda, Maryland
# Dietary Supplements and Natural Products have minor oversight of their safety and efficacy. We assembled a collection of Dietary Supplements and Natural Products (DSNP) as well as Traditional Chinese Medicinal (TCM) Plant extracts, which were screened against an in vitro panel of assays, including a liver cytochrome p450 enzyme panel, CAR/PXR signaling pathways, and P-gp transporter assays, to assess their activity. This pipeline facilitated the interrogation of Natural Product-Drug Interaction (NaPDI) through prominent metabolizing pathways. In addition, we compared the activity profiles of the DSNP/TCM substances with those of an approved drug collection. Many of the approved drugs have well-annotated mechanisms of action (MOA) while the MOAs for most of the DSNP and TCM samples remain unknown. Based on the premise that compounds with similar activity profiles tend to share similar targets or MOA, we clustered the library activity profiles to identify overlap with the NCATS Pharmaceutical Collection to predict the MOAs of the DSNP/TCM substances. Overall, we highlight four significant bioactivity profiles (measured by p-values) as examples of this prediction. To assess broad cytotoxicity, we employed screening against a HepG2 cell line. In addition, transporter-mediated drug interactions are utilized in the characterization of DDIs using a P-glycoprotein (P-gp) assays. To profile potential P-gp activity, a differential cell viability was measured against two cell lines: a parental KB-3-1 human cervical adenocarcinoma cell line and the drug-resistant subline KB-8-5-11 that overexpresses P-gp.
# To this end, we profiled both collections for potential CAR and/or PXR activity, employing a previously published 1536-well qHTS assay.
# [1] […]
# 9; Read; Luminescence; ViewLux plate reader. […]
# Cytochrome P450 2C9 (Homo sapiens), sequence (P11712 whole entry, looked up): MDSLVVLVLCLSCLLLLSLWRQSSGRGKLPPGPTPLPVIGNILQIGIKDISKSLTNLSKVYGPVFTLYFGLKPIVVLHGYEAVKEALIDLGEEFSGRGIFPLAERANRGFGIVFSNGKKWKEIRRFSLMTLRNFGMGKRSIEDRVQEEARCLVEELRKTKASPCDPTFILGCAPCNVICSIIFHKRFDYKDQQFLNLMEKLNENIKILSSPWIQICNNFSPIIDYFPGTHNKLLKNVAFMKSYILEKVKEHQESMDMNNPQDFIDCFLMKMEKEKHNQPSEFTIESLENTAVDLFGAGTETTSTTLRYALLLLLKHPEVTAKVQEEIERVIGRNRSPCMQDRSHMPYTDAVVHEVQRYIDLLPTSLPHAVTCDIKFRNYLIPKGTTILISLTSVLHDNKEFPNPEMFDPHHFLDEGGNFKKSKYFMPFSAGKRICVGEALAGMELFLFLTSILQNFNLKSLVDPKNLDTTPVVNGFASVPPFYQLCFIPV
row,SMILES,outcome
1,O=C/C=C/c1ccccc1,inactive
2,COC1=CC(=O)O[C@@H](/C=C/c2ccccc2)C1,inactive
3,CNC(C)C(O)c1ccc(O)cc1 (stereo unspecified),inactive
